CYP2C9 act = activators of human CYP2C9. recombinant CYP2C9, luciferin-H conversion, luminescence; active compounds read high; factor 1 = untreated enzyme, 0 = blocked. P11712. activation factor at 5 µM. 96,000 compounds, 1.4% hits;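 active = activation factor of 2 or more for CYP2C9 at a 5 µM dose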
CYP2C19 activ = cytochrome P450 2C19 (human) activation; AID 1025; 96,000 tested, under 10 active; recombinant CYP2C19, luciferin-H EGE luminescence; active compounds read high; 0 = fully inhibited enzyme, 1 = untreated enzyme; activation factor at 5 µM;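 active = activation factor of at least 2 at 5 µM in the primary screen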
Target sequence (P33261 whole entry, looked up): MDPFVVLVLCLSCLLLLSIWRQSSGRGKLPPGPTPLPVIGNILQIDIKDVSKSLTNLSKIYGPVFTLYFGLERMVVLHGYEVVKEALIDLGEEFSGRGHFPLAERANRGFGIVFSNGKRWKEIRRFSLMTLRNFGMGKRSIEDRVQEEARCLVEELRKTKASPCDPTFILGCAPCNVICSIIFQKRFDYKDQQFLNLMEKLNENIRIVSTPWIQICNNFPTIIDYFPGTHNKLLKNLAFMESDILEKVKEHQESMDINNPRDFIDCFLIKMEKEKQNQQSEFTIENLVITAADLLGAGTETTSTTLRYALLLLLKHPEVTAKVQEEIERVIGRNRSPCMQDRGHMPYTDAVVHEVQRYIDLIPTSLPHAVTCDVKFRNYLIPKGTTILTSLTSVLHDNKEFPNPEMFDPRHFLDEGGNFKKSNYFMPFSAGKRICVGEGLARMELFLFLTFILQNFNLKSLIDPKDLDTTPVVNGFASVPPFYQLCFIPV
PostGolgi yeast = growth inhibition of a yeast mutant, post-Golgi transport screen; 98,000 compounds, 0.9% hits; inhibition, % at 10 µM; post-Golgi transport phenotypic cell assay;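 also: yeast cells grown in 1536-well plates; yeast grown about 18 h at 30C before absorbance read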
PostGolgi ctrl = yeast control strain growth, post-Golgi counter-screen; efflux-deficient yeast background strain, growth absorbance A615, 16 h; inhibition, % at 10 µM; 98,000 compounds, 5% hits
CYP2C19 inhib = inhibitors of human CYP2C19; P33261; CYP2C19 Supersomes, luciferin-H EGE luminescence, 30 min; inhibition, % at 5 µM; 96,000 compounds, 21% hits; AID 778;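 active = CYP2C19 inhibition above a set limit at 5 µM in the primary screen, cut at about 50% in these data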
CYP2C9 inh = human CYP2C9 inhibition; P11712; CYP2C9 Supersomes, luciferin-H conversion, luminescence; inhibition, % at 5 µM; 96,000 compounds, 20% hits; AID 777;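 active = blocking of liver enzyme CYP2C9 beyond about 50% at 5 µM, limit read from the data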
Of the large screens only hits and unclear results are named; the others gave an inactive call. An excerpt weighted towards active compounds, which were near 32% of everything screened. Rule as the data show it, unless noted: active = inhibition above about 30%; inactive = the rest.

COc1ccc(C(CNC(=O)c2cc3ccccc3cc2OC)N2CCCC2)cc1 (configuration not stated)	none
COC(=O)C(C(=O)Nc1cc(C)on1)C1CCCCCC1 (configuration not stated)	CYP2C19 inhib 64, CYP2C9 inh 52
Cc1cccc(C)c1OCCCCn1cnc2ccccc2c1=O	CYP2C9 inh 53
O=C(CC1C(=O)N(c2ccc(F)cc2)C(=O)N1Cc1ccccn1)Nc1ccccc1 (configuration not stated)	CYP2C19 inhib 56
COc1ccc(/C=N/O)cc1COc1ccc(NC(C)=O)cc1	none (no result: CYP2C9 act, CYP2C19 activ, CYP2C19 inhib, CYP2C9 inh)
Cn1c(-c2ccc3c(c2)OCO3)cnc1NC(=O)CCC(=O)NCCc1ccccc1	PostGolgi ctrl 34
Cc1cc(NC(=O)CSc2nc(C3CC3)nc3sc(C)c(C)c23)no1	CYP2C9 inh 63
CCOc1ccccc1NC(=O)NC1CC2CCCC(C1)N2Cc1nnnn1CCc1ccccc1 (configuration not stated)	CYP2C19 inhib 78.3, CYP2C9 inh 60.8
NC(=O)C1CCN(C(=O)c2ccc(Oc3ccccc3)cc2)CC1	CYP2C9 inh 56
CCOC(=O)C(C(=O)OCC)C(Nc1ccc(Br)cc1)c1ccccc1 (configuration not stated)	none
COc1ccc(N2C(=O)CCC(C(=O)NCc3ccccn3)C2c2ccc(F)cc2)cc1 (configuration not stated)	none
N#Cc1c(-c2ccco2)nc(SCC(=O)Nc2ccc(S(N)(=O)=O)cc2)[nH]c1=O	CYP2C9 inh 50
O=C(NCc1ccccc1)c1ccc2c(c1)OCCO2	CYP2C19 inhib 85
C1CCC(Nc2nnnn2C2CCCCC2)CC1	none
CC(=O)N=c1cccc(NC(C)=O)n1O	none
O=C(CN1CCOc2ccccc21)NCc1cccs1	CYP2C19 inhib 59.5
CCc1ccc(C2CC(c3ccccc3C)n3nc(N)nc3N2)cc1 (configuration not stated)	none
Cc1nn(Cc2c(F)c(F)c(F)c(F)c2F)c(C)c1NC(=O)c1nn(C)cc1[N+](=O)[O-]	none
CC(C)(C)NC(=O)c1ccc2c(c1)N(CC(=O)N1CCN(c3ccccc3F)CC1)C(=O)C(C)(C)O2	none
COc1cccc(-c2nn3c(-c4ccccn4)nnc3s2)c1	CYP2C19 inhib 52
Cn1c(CSc2ncccn2)nnc1SCC(=O)N1CCCc2ccccc21	none
COc1ccc2c3c(cccc13)N(C)N=C2C	CYP2C19 inhib 74, CYP2C9 inh 63
Cc1onc(-c2ccccc2)c1C(=O)N1CCN(S(=O)(=O)c2ccc3c(c2)OCCO3)CC1	CYP2C19 inhib 73.6
COc1cc(C2c3c(-c4cc(Cl)c(C)cc4O)n[nH]c3C(=O)N2Cc2cccnc2)ccc1O (configuration not stated)	none
CCCCNC(=O)CSc1nc2cc3c(cc2c(=O)n1CCCN(CC)CC)OCO3	none
c1nc(N2CCN(Cc3ccc4c(c3)OCO4)CC2)c2[nH]cnc2n1	none
CC1(C)Nc2ccccc2N(CCC(=O)N2CCOCC2)C1=O	none
CCc1nnc(NC(=O)CSc2nc3c(c(=O)n2CC)SC(C)C3)s1 (configuration not stated)	none
O=C(CSc1nnc(Cc2ccccc2)o1)NC1CCCCC1	CYP2C19 inhib 52

High-throughput results from PubChem BioAssay.
